# Structures can show the parent of a compound that is named as a salt.
# Test system: Saccharomyces cerevisiae
# Experiment: fraction of cells in G1 phase (DNA content, flow cytometry); higher = more cells with unreplicated DNA (G1 delay)
# Settings: temperature: 30 C; YPD; JTY2953 pdr5 snq2 (sensitized); drug added to: cultures diluted from stationary phase; 6-7 h
# How it was run: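 S. cerevisiae in YPD at 30°C was dosed with library drugs, using a final 20 µg/ml for sensitized JTY2953 diluted 1∶200 from overnight and fixed at 6–7 h, or dosing dividing JTY2953 (fixed at 6 h) and BY4741 (fixed at 4.33 h). Ethanol-fixed, SYTOX Green-stained cells were read by flow cytometry (10,000 events). The G1 fraction is taken as the Dean-Jett-Fox G1 peak area divided by the G1 and G2/M areas combined.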
row,SMILES,fraction of cells in G1 phase
1,Nc1ccn([C@@H]2O[C@H](CO)[C@@H](O)C2(F)F)c(=O)n1 [Gemcitabine HCl] (75.9871 µM),0.49
2,CN1[C@@H]2CC[C@H]1C[C@@H](OC(=O)c1c[nH]c3ccccc13)C2 [Tropisetron HCl] (70.3331 µM),0.469
3,COc1ccccc1OCC(O)CO (configuration not stated) [Guaifenesin] (100.898 µM),0.463
4,CC(=O)Oc1ccc(C(c2ccc(OC(C)=O)cc2)c2ccccn2)cc1 [Bisacodyl] (55.3402 µM),0.499
5,C[C@@H]1C[C@H]2[C@@H]3CCC4=CC(=O)C=C[C@]4(C)[C@@]3(F)[C@@H](O)C[C@]2(C)[C@@]1(O)C(=O)CO [Dexamethasone] (50.9591 µM),0.504
6,CC(Oc1c(Cl)cccc1Cl)C1=NCCN1 (configuration not stated) [Lofexidine] (77.1792 µM),0.483
7,c1ccc2c(CC3=NCCN3)cccc2c1 [Naphazoline HCl] (95.1108 µM),0.456
